From PubChem
Only some compounds are listed: those with a hit (about 2.9% of all), similar ones and a draw of the others.
ATXN viability: viability counter-screen for ATXN expression inhibitors; S2 cells (HEK-293 line with an ATXN2-luciferase reporter) viability, CellTiter-Fluor protease fluorescence, 24 h; 400,000 compounds, 0.49% hits; Potency, µM (top dose mostly 56.7 µM), usual class: cytotoxic; also: nearly all actives have a fitted effect of over 40% in size
Nrf2 activator: Nrf2 pathway activation; AREc32 ARE-luciferase reporter (MCF7-derived line), luminescence, 24 h; Potency, µM (titrated, usually from 46.1 µM), hits mostly activators; 410,000 compounds, 0.31% hits; also: nearly all actives have a fitted effect of over 65% in size
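AREc32 cells carrying an ARE-driven firefly luciferase, 1000 cells/well in OPTI-MEM with 5% FBS, dosed after overnight attachment and incubated 24 hr at 37 deg C. Steady-Glo luminescence read after 30 min at RT.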
A549 tox: counter-screen for Nrf2 inhibitors: cytotoxicity in A549 cells | 390,000 compounds, 0.16% hits | A549 ARE-Fluc cells, CellTiter-Fluor viability, 18-24 h | Potency, µM (top dose mostly 46 µM), usual class: inhibitors
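Cytotoxicity counterscreen: CellTiter-Fluor fluorescence was measured in A549 ARE_Fluc cells after 18-24 h of compound exposure in a concentration series. The subsequent BugLite luminescent read reports ARE-luciferase activity.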
Nrf2 block: inhibitors of Nrf2 signaling; Potency, µM (series often up to 46 µM), actives largely listed as inhibitors; A549 ARE-Fluc reporter, luciferase luminescence, 18-24 h; 360,000 compounds, 2.1% hits; AID 504444; also: nearly all actives have a fitted effect of over 60% in size
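A549 ARE_Fluc cells (5000/well, 5% FBS OPTI-MEM) pre-incubated 2 h, then treated with compounds 18-24 h at 37C/5% CO2 in concentration-response. CellTiter-Fluor viability read first; BugLite luciferase luminescence after 15 min at room temperature gives Nrf2 activity.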
ATXN2 expr inh: reduces ATXN2 reporter expression in HEK-293 cells; Potency, µM (top dose mostly 57 µM), actives largely listed as inhibitors; HEK-293 ATXN2-luciferase reporter, luminescence, 24 h; AID 1745845; 360,000 compounds, 0.72% hits; also: nearly all actives have a fitted effect of over 55% in size
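qHTS (up to 57 uM final) was run with 24 h compound exposure of reporter cells at 37 °C. Each well was multiplexed: SteadyGlo luminescence measured ATXN2-luciferase expression after a fluorogenic Gly-Phe-AFC viability readout (25 uM final).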
A number is an active result; - = inactive; ? = inconclusive; . = not tested or not shown; [ ] = dose if it differs, or a comment. Calls follow the shape of the dose curve; as a rule, active = well fitted curve in the direction sought with a large enough effect; inconclusive = small, poorly fitted or top-dose-only effect, or another doubt; inactive = no such curve, though single readings can be large; an effect the other way counts as inactive or inconclusive.

SMILES	ATXN viability	Nrf2 activator	A549 tox	Nrf2 block	ATXN2 expr inh
CN(Cc1ccco1)C(=O)c1cccc(S(=O)(=O)N2CCN(Cc3ccccc3)CC2)c1	-	-	.	.	.
O=C(Cc1ccccc1)N1CCNCC1	-	-	-	-	-
CCCCCCC(C)n1[nH]c(=O)cc1N (stereo unspecified)	-	-	-	-	-
C/C(CC(=O)Nc1ccc(N(C)C)cc1)=N\NC(=O)Cc1csc(N)n1	-	-[9.22 µM]	-	-	-
CCc1nnc(NC(=O)c2ccc(S(=O)(=O)N(C)Cc3ccccc3)cc2)o1	-	-	-	7.3µM	?
O=C(CN1CCC(NC(=O)c2ccccc2F)CC1)Nc1ccc2c(c1)OCCO2	?	-	-	-	.
O=C(Nc1ccccn1)c1ccc2ccccc2c1O	?	-	-	?	-
CCOC(=O)c1c(CSC(=N)N)n(C)c2cc(Br)c(OC(C)=O)cc12	.	?	-	-	?
O=C(Nc1ncccn1)c1ccc([N+](=O)[O-])o1	-	?	?	?	-
COc1ccc(-c2cc(C(=O)N3CCCC3)no2)cc1	-	-	-	?	8.9µM
Cc1ccc(CNC(=O)N2CCN(C)CC2)cc1	-	-	-	-	-
CC(C)CC(=O)NC(c1cccs1)c1ccc2cccnc2c1O (stereo unspecified)	-	-	?	21µM	?
COc1ccc(-c2cc(C(=O)Nc3c(C)nn(Cc4ccccc4Cl)c3C)no2)cc1OC	-	-	-	.	-
Nc1c(C(O)(C(F)(F)F)C(F)(F)F)cc(C(O)(C(F)(F)F)C(F)(F)F)c2ccccc12	?	-	?	14.6µM	?
CC(=O)Nc1ccc(Cl)cc1-c1ccccc1	-	-	-	?	-
O=C(CCN1C(=O)c2ccccc2S1(=O)=O)N1CCN(c2cccc(Cl)c2)CC1	-	-	-	-	-
Cc1ccc([N+](=O)[O-])cc1N(CC(=O)NC1CCCC1)S(C)(=O)=O	-	-	-	-	-
Cc1ccc(S(=O)(=O)n2ccc(=O)[nH]2)cc1	-	-	-	-	-
CCN(CC)S(=O)(=O)c1cc(NC(=O)C(C)OC(=O)c2[nH]c(C)c(C(C)=O)c2C)ccc1C (stereo unspecified)	?	-	-	12µM	-
COc1cc(C(=O)/C=C/c2cccnc2)c([N+](=O)[O-])cc1OC	14µM	-	?	18µM	13µM
CC(C)(C)NCC(O)COc1cccc2c1C[C@H](O)[C@H](O)C2 (stereo partly specified)	-	-	-	-	-
Cc1ccc(Nc2nc(N3CCOCC3)nc(N3CCOCC3)n2)cc1C	-	-	?	-	.
CCN(CC)c1ccc2nc3ccc(N)cc3[n+](-c3ccccc3)c2c1	15.8µM	-	18.4µM	14.6µM	12.6µM
COc1ccc2c(Sc3ccc(Cl)cc3)c(C(=O)N3CCCCC3)[nH]c2c1	?	-	-	21µM	-
CC[C@]12c3[nH]c4ccccc4c3CCN1C(=O)C(CC(=O)NC/C=C(\C)CCC=C(C)C)C[C@@H]2C(=O)N1CCN(C(=O)c2ccco2)CC1 (stereo partly specified)	.	-	-	23.1µM	-
SMILES	ATXN viability	Nrf2 activator	A549 tox	Nrf2 block	ATXN2 expr inh
Cc1cccc(Cc2c(C)nc3c(-c4ccccc4)c(C)[nH]n3c2=O)c1	?	-	?	5.8µM	13µM
CC(C)CNS(=O)(=O)c1ccc(CC(C)C)cc1	-	-	-	-	-
COc1ccccc1OC(=O)c1ccc(S(=O)(=O)N(C)C)cc1	-	-	-	-	-
O=C(Nc1nc2c(Cl)cccc2s1)c1ccc([N+](=O)[O-])o1	?	5µM	-	-	?
Oc1ccc(N=Nc2ccccc2C(F)(F)F)c2cccnc12	-	-	-	?	.
O=C(Nc1ccc(F)cc1)N1CCCN(c2nccc(C(F)(F)F)n2)CC1	-	-	?	12µM	.
CC1CCCC(NC(=O)C2COc3ccccc3O2)C1C (stereo unspecified)	-	-	-	-	-
CCOC(=O)N1CCC(NS(=O)(=O)c2ccc(NC(C)=O)c(Cl)c2)CC1	-	-	-	11.6µM	-
CN1\C(=C/C=C/C=C/C=[N+](C)C)C(C)(C)c2ccccc21	18µM	?	?	?	.
Cc1ccc(C(=O)c2c(C)oc3c2C(=O)C(=O)c2ccccc2-3)cc1	.	-	?	?	?
CN(C)S(=O)(=O)c1ccc(C(=O)NCCSc2ccc(Br)cc2)cc1	-	-	?	20.6µM	-
COC(=O)c1sc(-c2cccs2)cc1N	-	8.9µM	-	-	-
O=C(Nc1ccc2ccccc2n1)c1ccccc1	-	11.2µM	-	?	-
COc1ccc(C)cc1NC(=O)C1CCCCC1C(=O)O (stereo unspecified)	-	-	-	-	-
O=S1(=O)C=C(N2CCOCC2)c2ccccc21	-	13µM	-	-	-
O=C(O)c1cccc(N/N=C/c2sc(N3CCOCC3)nc2-c2ccccc2)c1	-	-	-	?	-
CC(=O)Nc1ccc(S(=O)(=O)NCCSCc2ccccc2Cl)cc1	-	-	-	10µM	-
Cc1cc(O)cc(O)c1C=NCc1ccco1	18µM	-	-	-	?
CC(C)NC(=S)N=Nc1c(O)[nH]c2ccc(C(C)C)cc12	3.55µM	-	-	?	.
CCc1nnc(NC(=O)c2ccc(Cl)c(S(=O)(=O)N3CCc4ccccc4C3)c2)s1	-	-	-	18µM	-
CCO[C@@H]1OC(C(=O)N2CCN(Cc3ccc4c(c3)OCO4)CC2)=C[C@H](C2CCCCC2)[C@H]1CCCO	18µM	-	-	-	?
Cc1ccc(C)c(C(=O)CN2C(=O)c3ccccc3C2=O)c1	-	-	-	-	-
COc1ccc2c(c1OC)C(=O)N(c1cccc(/C=C/C(=O)O)c1)C2	-	-	-	16µM	-
O=C(NNC1=Nc2ccccc2SC1)c1ccc(Cl)cc1	?	-	?	10µM	14µM
CCOC(=O)CN1CCC(C2(c3cc4ccccc4[nH]3)OCCO2)CC1	?	-	.	.	.
SMILES	ATXN viability	Nrf2 activator	A549 tox	Nrf2 block	ATXN2 expr inh
CCC(=O)NC(c1cccs1)c1ccc2cccnc2c1O (stereo unspecified)	?	-	-	?	.
Cc1ccc(Nc2nc(N)nc(CSC(=S)N3CCN(c4ccccc4)CC3)n2)cc1	-	-	-	-	-
CC(/C=N/n1c(-c2ccncc2)n[nH]c1=S)=C\c1ccco1	-	7.08µM	-	-	.
N#Cc1ccc(-c2ccc(OCC3CNC(=O)O3)cc2)cc1 (stereo unspecified)	-	-	-	?	-
CC(C)(C)C(=O)Nc1ccc(NC(=O)c2ccco2)nc1	-	-	-	2.06µM	0.891µM
COc1ccc(NC(=O)Nc2cc(F)ccc2C)cc1	-	-	-	21µM	-
